# Bioassay records from PubChem BioAssay.
# MCF10A rereplic = induces DNA re-replication in MCF 10a normal breast cells; MCF 10A DNA re-replication, Hoechst nuclear intensity, 48 h; Potency, µM (highest dose often 46.1 µM), for the others: at the highest dose activity, positive = re-replication, usual class: activators; 350,000 compounds, 2.9% hits; AID 624296; note: potency is the fitted concentration of half-maximal effect; % of control where 0% means no effect; nearly all actives have a fitted effect of over 50% in size
# uPA generation = cell surface uPA generation inhibition. 330,000 compounds, 0.31% hits. AID 540303. Potency, µM (top dose mostly 38.3 µM), for inactives: top-dose activity change, negative = inhibition, usual class: inhibitors. cell surface uPA generation assay, qHTS; active = well fitted inhibition curve with a large enough effect; inconclusive = small, poorly fitted or top-dose-only effect; inactive = no such curve, though single readings can be large or run the other way; tested in mouse RAW 264.7 cells; note: potency is the fitted concentration of half-maximal effect; % is set by controls: 0 for no effect and ±100 for the full control effect; nearly all actives have a fitted effect of over 55% in size
# Giardia kill = kills Giardia lamblia. Giardia lamblia trophozoite viability. activity change, % at 7.66 µM, hits read low. 340,000 compounds, 0.15% hits. AID 540267; in the data active = activity change below about -80%; inconclusive = between about -30% and that limit;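 note: parasites exposed to compound for two days anaerobically before the ATP read; % is set by controls: 0 for no effect and ±100 for the full control effect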
#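 Luminescence from cellular ATP indicates surviving trophozoites (100 cells/well) following 48 hrs anaerobic compound treatment at 37 deg C; signal develops 15-30 min at room temperature.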
# SW480 rerep = DNA re-replication induction in SW480 cells; AID 624297; 340,000 compounds, 1.8% hits; Potency, µM (series often up to 46.1 µM), for inactives: at the highest dose re-replication activation, most hits filed as activators; SW480 DNA re-replication, Hoechst DNA content imaging, 48 h; note: potency is the fitted concentration of half-maximal effect; % of control where 0% means no effect; nearly all actives have a fitted effect of over 55% in size
#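 DNA re-replication was detected as more nuclei of elevated Hoechst intensity after 48 hr exposure to compound (23 nL pinned per well of 250 cells).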
# An asterisk follows results filed as active; ? = inconclusive; . = not tested or not shown; ! = not active in a repeat; [ ] = another dose, or the depositor's remark. A selection: hits, their analogues and other compounds. The true share with any hit is near 4.3%. Unless noted, calls come from the whole dose curve; as a rule, active = well fitted activation curve with a large enough effect; inconclusive = small, poorly fitted or top-dose-only effect; inactive = no such curve, though single readings can be large or run the other way.
SMILES,MCF10A rereplic,uPA generation,Giardia kill,SW480 rerep
O=C(c1cccs1)c1c[nH]cc1-c1ccccc1,-12.4%,-0.1%,7.9,-32.0%
CCOC(=O)c1[nH]c2c(c1C)C(=O)CC(c1ccco1)C2 (configuration not stated),9.2µM*,?,-13.1,0.184µM*
CCOc1cc(C)c(C(C)C)cc1S(=O)(=O)n1cnc(C)c1,9.2µM*,-14.9%,-11.1,?
CC12CCC(=O)C=C1CCC1C2CCC2(C)C(c3csc(N)n3)CCC12 (configuration not stated),16.4µM*,-7.2%,19.1,?
CC1CCCCC1NC(=O)c1ccncc1 (configuration not stated),3.2%,-3.2%,-7.2,18.4µM*
CC(C)C(NC(=O)c1c(F)cccc1F)C(=O)N1CCN(S(=O)(=O)c2ccc(F)cc2)CC1 (configuration not stated),0.0%,-9.7%,3.4,-16.5%
Cc1cnc(CN2CCc3c([nH]c4ccccc34)C2CC(C)C)[nH]1 (configuration not stated),?,-1.2%,-25.8,6.51µM*
COc1ccccc1[C@@H]1C(c2cccc(C)c2)=NN(c2ccccc2)[C@H]1C(=O)N1CCOC1=O,?,10.4%,3.0,14.6µM*
Cc1cc(C)c2cccc(NC(=S)NC(=O)c3ccccc3)c2n1,18.6%,.,-3.1,4.11µM*
CCC(C)NC(=O)COC(=O)c1oc2ccccc2c1CSc1ccc(Cl)cc1 (configuration not stated),-0.8%,3.7%,30.1,0.92µM*
O=C(NCC(c1ccco1)N1CCc2ccccc21)c1ccccc1F (configuration not stated),9.2%,-2.4%,-17.1,0.9%
Nc1c(N(Cc2ccccc2)C(=O)COc2ccc([N+](=O)[O-])cc2)c(=O)[nH]c(=O)n1Cc1ccccc1,?,?,-15.7,?
Cc1cc(C)c2c(N)c(C(=O)N/N=C/c3cccnc3)sc2n1,16.4µM*,-0.5%,-4.2,?
O=C(CN1C(=O)c2ccc(Br)cc2C1=O)NCC1CCCO1 (configuration not stated),1.5%,-7.7%,-5.5,-2.2%
CN1CCN(C(=O)CCN2C(=O)/C(=C/c3cccc(Br)c3)SC2=S)CC1,14.6µM*,-11.1%,-3.8,?
CCCc1cc(C(=O)Nc2ccc(C(=O)c3ccc(C)cc3)cc2)n(C)n1,18.4µM*,-5.7%,2.0,81.8%
COc1ccc(-c2nc(N3CCCC3)[nH]c(=O)c2C#N)cc1,?,3.7%,7.0,-9.2%
O=C(NNC1=NS(=O)(=O)c2ccccc21)c1ccc(Cl)cc1,-2.0%,3.55µM*,?,-13.2%
COCCNC(=O)c1ccc2c3n(nc2c1)-c1ccccc1CO3,1.3%,3.98µM*,?,-30.4%[9.22 µM]
Cc1sc(NC(=O)c2ccco2)c(CN2CCC(C)CC2)c1C,?,5.8%,1.9,1.6%[9.22 µM]
COc1ccc(-c2nc3ccccc3s2)cc1NC(=O)COc1cccc(C)c1,.,.,-7.0,.
NC(=O)N1N=C2/C(=C/c3ccccc3)CCCC2C1c1ccccc1 (configuration not stated),8.2µM*,-1.1%,-6.1,17.5%
c1ccc2c(c1)CC/C2=N/Nc1nc2ccccc2[nH]1,23.1µM*,-11.4%,-18.2,?
O=S(=O)(CCSc1nc2ccccc2o1)c1nc2ccccc2s1,?,?,3.9,4.61µM*
Cc1ccc(C(=O)Nc2ccc(N3CCN(S(C)(=O)=O)CC3)cc2)cc1,-1.9%,-2.1%,-4.2,-8.8%
SMILES,MCF10A rereplic,uPA generation,Giardia kill,SW480 rerep
COc1ccc(-n2c(SCC(=O)NCCCN3CCCC3=O)nnc2C(C)N2CCCCC2)cc1 (configuration not stated),1.3µM*,?,2.6,-27.3%
O=S1(=O)c2ccc(Br)cc2N2CCC[C@H]2CN1Cc1ccccc1,2.59µM*,?,-28.0,5.17µM*
CN(CC(=O)Nc1ccc2c(c1)OCO2)S(=O)(=O)c1cccs1,-14.7%,1.9%,12.8,-106.6%
COc1cc(C)c(Cl)cc1S(=O)(=O)n1cnc(C)c1,-3.1%,-15.2%,-10.8,-3.1%
O=C(Nc1cc(Cl)ccc1-n1cncn1)c1ccco1,-19.2%,-2.2%,4.8,-3.9%
CCOc1ccc(NS(=O)(=O)c2ccc(C(=O)N(C)CC(=O)Nc3ccc(C)cc3)cc2)cc1,7.2%,-7.1%,-17.6,-0.5%
COc1ccc(-c2nnc3c4ccccc4c(C)nn23)cc1S(=O)(=O)N1CCN(CCO)CC1,12.9%,.,-22.3,-4.1%
COc1ccc(-c2nc3ccccc3o2)cc1NC(=O)COc1ccc(C(C)(C)C)cc1,.,.,5.6,.
O=C(N/N=C/c1cc([N+](=O)[O-])ccc1O)C1CC1,?,?,-22.8,-3.1%
COc1ccc(/C=C/C(=O)c2ccc([N+](=O)[O-])o2)cc1OC,?,2.51µM*,-3.2,?
O=C(/C=C/Nc1ccccc1Oc1ccccc1)c1ccco1,14.6µM*,-0.5%,16.7,-6.5%
NC(=O)c1ccccc1NC(=O)/C=C/c1ccc(Cl)cc1,18.4%,?,-13.5,-1.4%
CCOC(=O)N1CCN(c2cc(=O)n(Cc3ccc(F)cc3)c(=O)[nH]2)CC1,11.6µM*,2.8%,-12.5,20.6µM*
CC1=C[C@@H](O)CC(C)(C)[C@@H]1/C=C/C(C)=C/C=C/C(C)=C/C=C/C=C(C)/C=C/C=C(C)/C=C/C1=C(C)C[C@H](O)CC1(C)C,29.9µM*,.,.,?
N#Cc1nc(-c2ccc(OCc3ccccc3Cl)cc2)oc1N1CCCCCC1,.,.,-12.5,.
COc1cc(C2C3C(=O)N(c4ccccc4)C(=O)C3ON2c2ccccc2)cc(OC)c1OC (configuration not stated),-0.3%,7.8%,-18.2,-8.2%
CCOC(=O)CSC1=C(C#N)C(c2ccccc2OC)CC(=O)N1 (configuration not stated),5.17µM*,?,9.6,18.4µM*
Oc1ccc(Cl)cc1C1C=C(c2ccc3c(c2)OCO3)NC(c2ccc(Cl)cc2)N1 (configuration not stated),.,.,-20.4,.
COc1ccccc1C(=O)NC(=O)COC(=O)c1ccc([N+](=O)[O-])cc1,4.4%,-1.5%,3.5,-2.3%
CC(C)C[C@H]1CNC(=O)C(=O)N1CC1CCN(CCc2ccc(-c3ccccc3)cc2)CC1,?,-17.3%,11.9,-29.7%
COc1ccccc1/C=N\NC(=O)c1c(C)nc2ccc(Cl)cn12,9.4%,15.4%,0.0,-11.2%
O=C(CN(c1cccc(C(F)(F)F)c1)S(=O)(=O)c1ccc(Cl)c([N+](=O)[O-])c1)NCc1ccccc1Cl,4.61µM*,-8.9%,-0.9,?
CCOC(=O)c1cn2nc(SCc3ccccc3)nc2nc1C,-2.2%,1.0%,-16.9,-23.8%
Cc1cc(OCCn2c(CCNC(=O)C3CCCCC3)nc3ccccc32)ccc1Cl,.,.,-5.8,.
COc1ccc(CN2CCN(C(=O)CCC(=O)c3ccc(C)s3)CC2)cc1OC,11.0%,0.9%,8.3,-3.1%
O=S(=O)(Nc1cc(Sc2cccc3cccnc23)c(O)c2ccccc12)c1ccc(F)cc1,10.3µM*,-17.3%,-98.1*,0.731µM*
